USP1 inh: USP1/UAF1 (human) deubiquitinase inhibition; O94782; recombinant USP1/UAF1, Ub-Rhodamine cleavage fluorescence; Potency, µM (doses to about 57.1 µM), usual class: inhibitors; hit rate 0.23% among 390,000; AID 743255; active = well fitted inhibition curve with a large enough effect; inconclusive = small, poorly fitted or top-dose-only effect; inactive = no such curve, though single readings can be large or run the other way; also: nearly all actives have a fitted effect of over 60% in size
Target sequence (O94782 whole entry, looked up): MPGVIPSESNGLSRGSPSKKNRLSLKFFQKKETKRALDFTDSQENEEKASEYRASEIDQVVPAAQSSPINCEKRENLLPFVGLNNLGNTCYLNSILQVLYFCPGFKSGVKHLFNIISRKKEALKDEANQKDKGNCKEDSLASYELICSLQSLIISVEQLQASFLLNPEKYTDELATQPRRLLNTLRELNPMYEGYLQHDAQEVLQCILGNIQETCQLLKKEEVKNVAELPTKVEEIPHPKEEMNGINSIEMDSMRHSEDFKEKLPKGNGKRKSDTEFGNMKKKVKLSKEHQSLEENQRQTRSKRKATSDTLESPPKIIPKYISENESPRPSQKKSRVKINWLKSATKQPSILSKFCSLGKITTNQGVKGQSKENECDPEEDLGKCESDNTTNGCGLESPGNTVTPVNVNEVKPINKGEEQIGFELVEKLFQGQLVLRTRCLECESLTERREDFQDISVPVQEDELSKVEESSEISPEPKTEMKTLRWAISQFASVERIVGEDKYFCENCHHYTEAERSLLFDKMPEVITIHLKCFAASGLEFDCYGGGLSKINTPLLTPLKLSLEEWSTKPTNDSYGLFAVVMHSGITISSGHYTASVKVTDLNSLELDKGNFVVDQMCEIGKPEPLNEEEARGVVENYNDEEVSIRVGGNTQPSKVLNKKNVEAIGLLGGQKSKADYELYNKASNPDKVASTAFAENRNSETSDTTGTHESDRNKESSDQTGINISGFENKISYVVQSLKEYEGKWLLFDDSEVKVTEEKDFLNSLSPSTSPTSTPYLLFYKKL
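USP1/UAF1 complex (1 nM) preincubated 15 min at room temperature with compound, then Ub-Rho substrate (150 nM final) added. Kinetic fluorescence at 480/540 nm over 6 reads at 60 s intervals; 50 mM HEPES pH 7.8, 0.5 mM EDTA, 0.1 mg/ml BSA, 1 mM TCEP, 0.01% Tween-20.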
FBPA coupling cs: counter-screen for Giardia aldolase inhibitors: coupling enzyme system | coupling enzyme system counterscreen, AmpLite Red fluorescence | activity change, negative = inhibition, % at 58.2 µM, hits read low | hit rate 0.67% among 290,000; in the data active = activity change below about -30%
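Fluorescence at 525 nm excitation and 598 nm emission measured inhibition of the coupled detection system without aldolase. Compounds (at 57.5 uM final) were preincubated 10 min at room temperature with coupling enzyme reagent before a 20 min substrate/AmpLite Red step.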
KCNH2 WT inh: KCNH2 (human, wildtype) channel inhibition. U2OS, BacMam KCNH2, thallium flux FluxOr; stronger effect = lower value. activity change, % at 1.84 µM. hit rate 0.37% among 340,000;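 active = maximum activity change below -70%; inconclusive = maximum activity change between -70% and -50%; inactive = maximum activity change above -50%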
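U2OS cells transduced with wild-type KCNH2 virus are loaded with FluxOr dye for 45 min, and thallium flux is measured in kinetic reads before and after stimulation buffer. Rate constants are normalized to DMSO controls.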
Giardia kill: Giardia lamblia killing; Giardia lamblia trophozoite viability; activity change, % at 7.66 µM, hits read low; hit rate 0.15% among 340,000; in the data active = activity change below about -80%; inconclusive = between about -30% and that limit;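 also: parasites exposed to compound for two days anaerobically before the ATP read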
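Media and compound were dispensed first, then trophozoites at 100 cells/well; plates sat 48 hrs at 37 deg C without oxygen before ATP luminescence reagent was added and read after 15-30 min at room temperature.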
KCNH2 3.1 block: KCNH2 3.1 (human) potassium channel inhibition. U2OS KCNH2 3.1, thallium flux FluxOr; stronger effect = lower value. activity change, % (tested at about 1.8 µM). hit rate 0.95% among 340,000;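 active = maximum activity change below -70%; inconclusive = maximum activity change from -70% to -50%; inactive = maximum activity change above -50%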;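 also: thallium influx rate constant from kinetic fluorescence after stimulation buffer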
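Channel expression came from 3.1 mutant virus (1.77 x 10^8 /mL) applied to suspended U2OS cells for 4 h. Flux was tracked with FluxOr dye plus Red40 quencher, and kinetic rate constants normalized to controls.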
Hits are given with their value; – = inactive; ? = inconclusive; · = not tested or not shown; ! = not confirmed by another sample. In the library only some 1.7% were active in any assay of this set; here they are far more common.

SMILES	USP1 inh	FBPA coupling cs	KCNH2 WT inh	Giardia kill	KCNH2 3.1 block
O=C(c1ccc([N+](=O)[O-])o1)N1CCCCCC1	–	·	–	-90.9	–
CCN(C(=O)c1ccc(=O)[nH]c1)c1c(N)n(Cc2ccccc2)c(=O)[nH]c1=O	–	·	–	–	–
O=C(Nc1cccnc1)c1ccco1	–	–	–	–	–
COc1ccc(-n2cc(CNCCc3nc(C)cc(C)n3)c(-c3ccccc3Cl)n2)cc1	–	–	–	–	–
CC(C)=CCn1cnc2c1c(=O)n(C)c(=O)n2C	·	–	·	·	·
CC#CCN1c2ccccc2[C@]23C[C@@H](C(=O)OC)N(S(=O)(=O)c4ccc(C#N)cc4)C2=NC(C(=O)OC)=C(C(=O)OC)[C@H]13	·	–	·	·	·
CCOc1ccc(N2CC(NC(=O)C3CCCCC3)CC2=O)cc1 (configuration not stated)	–	·	·	·	·
O=c1c(-c2ccccc2)coc2cc(O)cc(O)c12	·	-35	·	·	·
COc1cc(CC(=O)N(CC(C)C)C2CCS(=O)(=O)C2)cc(OC)c1OC (configuration not stated)	–	·	–	–	–
COc1cc(C(c2c(C)[nH][nH]c2=O)c2c(C)[nH][nH]c2=O)ccc1OCc1ccc([N+](=O)[O-])cc1	–	-35	–	–	–
CN(C)C(=O)Nc1ccc(Oc2ccc(Cl)cc2)cc1	·	–	·	·	·
Oc1cccc(C(=S)N2CCCCC2)c1	–	–	–	–	-145.8
COc1ccc(/C=C/C(=O)NNc2cc(=O)n(C)c(=O)n2C)cc1OC	–	-31	–	–	–
CCOc1cc(CNc2ccc(N(C)C)cc2)cc(Br)c1OCC(=O)NC(C)(C)C	–	-36.9	–	–	–
Nc1ccccc1C#CC(=O)c1ccccc1	–	–	–	–	–
O=Nc1ccc(O)c2ncccc12	–	-34.7!	–	–	–
CCOC(=O)Cc1csc(N/C(=N/S(=O)(=O)c2cc(Br)ccc2OCC)c2ccccc2)n1	–	–	-261.1	–	-169.7
Cc1ccc(C2NC(=O)NC3=C2CCc2ccccc23)cc1 (configuration not stated)	–	-40	–	–	–
CCn1c(SCC(=O)Nc2ccc(C)c(C)c2)nnc1-c1nonc1NC(C)=O	–	·	·	·	·
CCN(CC)CCCNC(=O)c1ccc(Cn2c(SCc3ccccc3)nc3cccnc32)cc1	–	·	·	·	·
CC1=CC(C)(C)Nc2ccc(OC(=O)CN3C(=O)CCC3=O)cc21	–	-32	–	–	–
COc1ccc(C(=O)N2CCN(CCc3ccccn3)CC2)cc1	–	–	–	–	-99.0
O=C1/C(=C/c2ccc(O)c(O)c2)Oc2cc(O)ccc21	–	–	–	–	–
CCOC(=O)c1c(-c2ccccc2)csc1NC(=O)/C(C#N)=C\c1ccc(O)c(OC)c1	15.8µM	·	–	–	–
O=c1cc(-c2ccccc2)oc2cc(O)ccc12	–	–	–	–	–
SMILES	USP1 inh	FBPA coupling cs	KCNH2 WT inh	Giardia kill	KCNH2 3.1 block
CCOC(=O)N1CCN(CC(O)COc2ccc(-c3ccccc3)cc2)CC1 (configuration not stated)	–	–	–	–	–
O=C(CSc1nc2ccc(Cl)cc2[nH]1)c1ccc2c(c1)OCO2	–	-36.1	–	–	–
Cn1cc(CN2CCC(C(=O)Nc3cccc(-c4cccc(F)c4)c3)CC2)cn1	–	·	–	–	–
COc1ccc(C(=S)NCS(=O)(=O)c2ccc(C)cc2)cc1	–	–	-148.2	–	–
Cc1ccc(-n2ncc(C(=O)NCCCN3CCc4ccccc4C3)c2C2CCN(C(=O)OC(C)(C)C)CC2)c(C)c1	–	·	·	·	·
Cc1cccc(NC2=C/C(=N/S(=O)(=O)c3cccs3)c3ccccc3C2=O)c1	?	–	–	–	–
O=C(C1CCN(c2ncnc3c2sc2cccc(F)c23)CC1)N1CCCC1	·	-44	·	·	·
c1ccc2c(c1)Sc1cnccc1N2CC1CO1 (configuration not stated)	?	·	–	·	–
Cc1cc(NC(=O)Cn2c(=O)c3c(ncn3CC(C)C)n(Cc3ccccc3)c2=O)no1	–	–	–	–	–
Cc1ccc(-n2cc(CNCCn3nc(C)cc3C)c(-c3ccc(F)cc3)n2)cc1	–	–	–	–	-79
OCCN1CCN(C(=S)c2ccc(Cl)c(Cl)c2)CC1	–	-32	–	–	–
Cc1ccccc1CNC(=O)C(=O)NCCC1CCCCN1S(=O)(=O)c1cccs1 (configuration not stated)	–	·	-144	–	-166
O=[N+]([O-])c1ccccc1S(=O)(=O)Oc1ccc(/C=N/n2cnnc2)cc1	–	–	–	-81	–
O=c1oc2c(O)c(O)cc3c(=O)oc4c(O)c(O)cc1c4c23	?	-79!	–	–	–
S=c1[nH]c2ccc3ccccc3c2[nH]1	–	–	–	?	·
CCCCn1c(/C=N/Nc2nc3ccccc3[nH]2)nc2ccccc21	–	–	-73	–	–
O=C(c1ccc2c(c1)OCCCO2)N1CCCCC1	–	–	–	–	-108.8
COc1cc(CNc2ccc(O)cc2)cc(Br)c1OCc1ccccc1	–	-41	–	–	–
COc1ccc(NC(=O)CSc2nnnn2C2CCCC2)cc1S(=O)(=O)N1CCOCC1	–	·	–	·	–
COc1ccc(C(=O)NC2CC2)cc1OC1CCN(C(C)CSC)CC1 (configuration not stated)	–	–	–	–	-74
O/C(=C\c1ccc2ccccc2n1)c1ccc(O)cc1O	28µM	–	–	?	–
CC(C)Cn1c(N)c(C(=O)CSc2nc3ccccc3n2C)c(=O)n(C)c1=O	–	–	–	–	–
CN(C)CCNC(=O)C(=O)NCC(c1cccnc1)N1CCN(c2ccccc2)CC1 (configuration not stated)	–	·	·	·	·
O=C(/C=C/c1ccccc1)Nc1ccc(N2CCCCC2)cc1	–	–	–	–	-81
COc1ccc(C2CC(=O)N(CCCN(C)CCc3ccc(OC)c(OC)c3)C2)cc1 (configuration not stated)	–	–	·	–	–
Cc1ccc(Sc2c(C)nn(C(C)(C)C)c2OC(=O)C(C)(C)C)cc1	–	·	·	·	·
COc1ccc(NC(=O)c2cnc3sc(N4CCOCC4)nn3c2=O)c(OC)c1	–	·	·	·	·

High-throughput results deposited in PubChem BioAssay by National Center for Advancing Translational Sciences (NCATS).
